Records with an inconclusive call do not appear. Entries that show only a call come without a potency. Calls of active or inactive are those of the source. Unless noted, the call rests on the fitted dose curve; in most records, active means well fitted curve in the direction sought with a large enough effect; inconclusive means small, poorly fitted or top-dose-only effect, or another doubt; inactive means no such curve, though single readings can be large; an effect the other way counts as inactive or inconclusive.
Columns and labels:
[1] = molecular target: D(1A) dopamine receptor (Homo sapiens) (UniProt P21728); experiment: HTS Assay for Allosteric Agonists of the Human D1 Dopamine Receptor: Primary Screen for Potentiators (AID 488982)
Procedure, shortened: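 Tetracycline-induced HEK293 Trex D1 cells with forced coupling to calcium, loaded with no-wash calcium dye; kinetic fluorescence read 180 s after compound addition for agonism, then a further 180 s after an EC20 dopamine challenge for potentiation.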

[2] = molecular target: D(1A) dopamine receptor (Homo sapiens) (UniProt P21728); experiment: HTS Assay for Allosteric Agonists of the Human D1 Dopamine Receptor: Primary Screen for Antagonists (AID 488983);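 further: calcium flux response to an EC80 dopamine challenge measured with no-wash dye; nearly all actives have a fitted effect of over 65% in size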; further: potency means the concentration at half of the fitted maximal effect
Procedure, shortened: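 Calcium-flux read-out in inducible HEK293 T-REx cells expressing D1, dye-loaded 30–90 min at room temperature. Kinetic reads: 180 s after compound (agonist phase), then 180 s after an EC80 dopamine challenge.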

[3] = Validation screen for small molecules that induce genotoxicity in human embryonic kidney (HEK293T) cells expressing luciferase-tagged ELG1 (AID 493106)
Procedure, shortened: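 ELG1-luciferase reporter readout (ONE-Glo, 30 min, room temperature) after 16 hr compound treatment at 37 °C of HEK293T cells at 2,000 per well. Rising luminescence flags genotoxic stress.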

[4] = molecular target: ATPase family AAA domain-containing protein 5 (Homo sapiens) (UniProt Q96QE3); experiment: Validation screen for small molecules that inhibit ELG1-dependent DNA repair in human embryonic kidney (HEK293T) cells expressing luciferase-tagged ELG1 (AID 493107);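 further: series mostly up to about 46 µM; inhibitors lower the ELG1-luciferase luminescence signal; nearly all actives have a fitted effect of over 70% in size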
Procedure, shortened: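 Luciferase read-out, ONE-Glo, 30 min at room temperature, follows 16 h co-exposure at 37 C of compound and the DNA-damaging agent 5-fluorouridine. Cells: HEK293T with ELG1-luciferase fusion, 2,000 per well, DMSO as vehicle.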

[5] = molecular target: Thyrotropin-releasing hormone receptor (Homo sapiens) (UniProt P34981); experiment: qHTS for Small Molecule Agonists and Allosteric Enhancers of Human TRH Receptor: Validation Screen for Agonists (AID 493127;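 active means calcium activation more than 3 SD above the typical response in the agonist read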;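 further: intracellular calcium rise by fluo-8 fluorescence before TRH EC20 addition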); settings: TRH receptor agonist cell assay; at 2 µM; stronger effect = higher value
Procedure, shortened: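 Compound-evoked intracellular calcium release in fluo-8-loaded TRHR cells, read kinetically on FDSS (Ex 480/Em 530, 1 s/cycle) after 23 nL pintool transfer. Agonist phase preceded 10 nM TRH EC20 addition.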

[6] = Nrf2 qHTS screen for inhibitors: Validation (AID 493153; active means well fitted inhibition curve with a large enough effect in the main read-out, with a control signal flat, not every such curve was filed as active); settings: viability change: measured here: cytotoxicity max response
Procedure, shortened: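 Concentration-response on A549 ARE_Fluc reporter cells exposed 18-24 h at 37 C, 5% CO2. Cytotoxicity read first by CellTiter-Fluor fluorescence (Ex 405/Em 525), then Nrf2 inhibition by BugLite luminescence after 15 min.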

[7] = qHTS for Inhibitors of Cell Surface uPA Generation: Validation Assay (AID 493164);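 further: RAW 264.7 macrophage cells exposed to compound for 18 h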
Procedure, shortened: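 ATP-Lite luminescence read-out: ATP remains high when uPA activity-dependent LF translocation into the cytoplasm is blocked. RAW 264.7 cells, 18 h compound exposure at 37 C; 7-point titration, 2.45 nM to 38.3 uM final.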

[8] = molecular target: Galactokinase (Homo sapiens) (UniProt P51570); experiment: qHTS Validation Assay for Inhibitors of Human Galactokinase (GALK) (AID 493189)
Procedure, shortened: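 GALK (5 nM) with 35 uM ATP and 100 uM galactose in HEPES pH 8.0 with MgCl2, NaCl, DTT and BSA. Reaction ran 1 h at room temperature. Residual ATP read by Kinase-Glo Plus luminescence.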

[9] = Validation screen for small molecules that induce DNA re-replication in SW480 colon adenocarcinoma cells (AID 504364)
Procedure, shortened: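 Image-based DNA content read-out: Hoechst stain 40 min, total nuclear fluorescence intensity (ex 405 nm, em 500-530 nm) after 48 h compound exposure of 250 SW480 cells/well at 37 C, 5% CO2, versus DMSO vehicle.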

[10] = molecular target: Peptidyl-prolyl cis-trans isomerase NIMA-interacting 1 (Homo sapiens) (UniProt Q13526); experiment: qHTS Validation Assay to Find Inhibitors of Pin1 (AID 504536; active means well fitted inhibition curve with a large enough effect in the polarisation, with a control signal flat, not every such curve was filed as active; the % refers to the polarisation)
Procedure, shortened: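 Fluorescence polarization competition: compounds (titration) displace HiFluor-488-labeled Pin1-1b peptide from Pin1 (0.3 uM final) in pH 7.5 HEPES buffer with DTT, 10 min at room temperature; %Activity normalized to no-enzyme wells, curves fitted.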

[11] = molecular target: Phosphoglycerate kinase, glycosomal (Trypanosoma brucei brucei) (UniProt P07378); experiment: qHTS Validation Assay to Find Inhibitors of Phosphoglycerate Kinase (AID 504547)
Procedure, shortened: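 Compounds are pinned into the substrate/PGK mixture, and GAPDH (100nM final) is added to start the reaction by producing 1,3-BPG. After 60 minutes at room temperature, Kinase-Glo Plus is added and luminescence is measured 10 minutes later.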

[12] = molecular target: phosphoglycerate mutase (Leishmania major) (UniProt Q4Q090); experiment: qHTS Validation Assay to Find Inhibitors of Phosphoglycerate Mutase (AID 504548);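 further: end-point luminescence from Kinase-GloPlus after the PGAM reaction; series mostly up to about 58 µM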
Procedure, shortened: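 Inhibition of L. major PGAM was assessed by Kinase-GloPlus luminescence following a 45-minute room-temperature reaction with enzyme at 1.25nM final.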

[13] = Inducers of the Endoplasmic Reticulum Stress Response (ERSR) in human glioma: Validation (AID 504836)
Procedure, shortened: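 Stably transfected U87-MG glioma cells carrying a GRP78-based luciferase sensor; 16 h compound incubation. Luminescence end-point read 10 min after Bright-Glo addition at room temperature.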

[14] = qHTS for Inhibitors of ATXN expression: Validation of Cytotoxic Assay (AID 588349)
Procedure, shortened: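 Cytotoxicity counter-screen: ATP-based luminescent viability (CellTiter Glo) after 72 hr exposure of HEK293 cells to a compound titration at 37 degrees C.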

[15] = qHTS for Inhibitors of ATXN expression: Validation (AID 588378); further: series mostly up to about 57 µM; nearly all actives have a fitted effect of over 75% in size
Procedure, shortened: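 HEK293 cells carrying ATXN2-firefly luciferase reporter, treated with compound 24 h at 37 °C. Viability read first by CellTiter-Fluor (405/525 nm), then reporter expression by Bright-Glo luminescence; controls were a known ATXN2 expression inhibitor and a luciferase inhibitor.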

[16] = molecular target: DNA dC->dU-editing enzyme APOBEC-3G (Homo sapiens) (UniProt Q9HC16); experiment: qHTS for inhibitors of Vif-A3G interactions: Validation (AID 588379)
Procedure, shortened: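 Yellow fluorescence (Ex 488, Em 500-530) of Vif-coexpressing HeLa A3G-eYFP cells, scanned by Acumen cytometer, reports blocked A3G degradation. Cells plated at 700/well overnight at 37 deg C before compound addition, then a further overnight compound incubation at 37 deg C.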

[17] = molecular target: Ubiquitin carboxyl-terminal hydrolase 1 (Homo sapiens) (UniProt O94782); experiment: Inhibitors of USP1/UAF1: Pilot qHTS (AID 504865);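 further: rhodamine fluorescence freed from ubiquitin-rhodamine substrate followed over time; top concentration of the series differs between compounds; nearly all actives have a fitted effect of over 35% in size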
Procedure, shortened: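 USP1/UAF1 complex at 1 nM preincubated 15 min at room temperature with compound, then Ub-Rho substrate added at 150 nM final. Fluorescence (480/540 nm) read kinetically in 50 mM HEPES pH 7.8, 0.5 mM EDTA, 1 mM TCEP, 0.1 mg/ml BSA, 0.01% Tween-20.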

[18] = molecular target: ATP-dependent 6-phosphofructokinase (Trypanosoma brucei brucei) (UniProt O15648); experiment: qHTS Assay to Find Inhibitors of T. brucei phosphofructokinase: hit validation (AID 492961);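 further: luminescence reports ADP formed as PFK phosphorylates fructose-6-phosphate with ATP; series mostly up to about 51 µM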
Procedure, shortened: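 Inhibition of parasite PFK is measured as reduced ADP formation, quantified via luciferase after ATP depletion. Assay used 0.1 mM ATP, 0.5 mM F6P, 1.25 nM enzyme, 45 min incubation.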

Sequence of DNA dC->dU-editing enzyme APOBEC-3G (Homo sapiens) (Q9HC16 whole entry, looked up): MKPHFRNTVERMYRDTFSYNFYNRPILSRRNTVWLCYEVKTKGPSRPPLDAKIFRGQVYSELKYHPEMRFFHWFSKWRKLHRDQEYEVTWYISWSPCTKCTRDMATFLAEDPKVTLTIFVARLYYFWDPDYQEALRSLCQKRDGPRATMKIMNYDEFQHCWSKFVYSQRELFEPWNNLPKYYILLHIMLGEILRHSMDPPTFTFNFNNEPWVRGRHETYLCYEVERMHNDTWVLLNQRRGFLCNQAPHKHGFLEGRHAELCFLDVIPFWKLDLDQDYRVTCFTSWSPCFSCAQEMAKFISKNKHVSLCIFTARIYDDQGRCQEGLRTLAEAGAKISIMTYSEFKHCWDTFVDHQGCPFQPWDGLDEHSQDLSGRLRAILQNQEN
Sequence of ATPase family AAA domain-containing protein 5 (Homo sapiens) (Q96QE3 whole entry, looked up, the tested form may be a part): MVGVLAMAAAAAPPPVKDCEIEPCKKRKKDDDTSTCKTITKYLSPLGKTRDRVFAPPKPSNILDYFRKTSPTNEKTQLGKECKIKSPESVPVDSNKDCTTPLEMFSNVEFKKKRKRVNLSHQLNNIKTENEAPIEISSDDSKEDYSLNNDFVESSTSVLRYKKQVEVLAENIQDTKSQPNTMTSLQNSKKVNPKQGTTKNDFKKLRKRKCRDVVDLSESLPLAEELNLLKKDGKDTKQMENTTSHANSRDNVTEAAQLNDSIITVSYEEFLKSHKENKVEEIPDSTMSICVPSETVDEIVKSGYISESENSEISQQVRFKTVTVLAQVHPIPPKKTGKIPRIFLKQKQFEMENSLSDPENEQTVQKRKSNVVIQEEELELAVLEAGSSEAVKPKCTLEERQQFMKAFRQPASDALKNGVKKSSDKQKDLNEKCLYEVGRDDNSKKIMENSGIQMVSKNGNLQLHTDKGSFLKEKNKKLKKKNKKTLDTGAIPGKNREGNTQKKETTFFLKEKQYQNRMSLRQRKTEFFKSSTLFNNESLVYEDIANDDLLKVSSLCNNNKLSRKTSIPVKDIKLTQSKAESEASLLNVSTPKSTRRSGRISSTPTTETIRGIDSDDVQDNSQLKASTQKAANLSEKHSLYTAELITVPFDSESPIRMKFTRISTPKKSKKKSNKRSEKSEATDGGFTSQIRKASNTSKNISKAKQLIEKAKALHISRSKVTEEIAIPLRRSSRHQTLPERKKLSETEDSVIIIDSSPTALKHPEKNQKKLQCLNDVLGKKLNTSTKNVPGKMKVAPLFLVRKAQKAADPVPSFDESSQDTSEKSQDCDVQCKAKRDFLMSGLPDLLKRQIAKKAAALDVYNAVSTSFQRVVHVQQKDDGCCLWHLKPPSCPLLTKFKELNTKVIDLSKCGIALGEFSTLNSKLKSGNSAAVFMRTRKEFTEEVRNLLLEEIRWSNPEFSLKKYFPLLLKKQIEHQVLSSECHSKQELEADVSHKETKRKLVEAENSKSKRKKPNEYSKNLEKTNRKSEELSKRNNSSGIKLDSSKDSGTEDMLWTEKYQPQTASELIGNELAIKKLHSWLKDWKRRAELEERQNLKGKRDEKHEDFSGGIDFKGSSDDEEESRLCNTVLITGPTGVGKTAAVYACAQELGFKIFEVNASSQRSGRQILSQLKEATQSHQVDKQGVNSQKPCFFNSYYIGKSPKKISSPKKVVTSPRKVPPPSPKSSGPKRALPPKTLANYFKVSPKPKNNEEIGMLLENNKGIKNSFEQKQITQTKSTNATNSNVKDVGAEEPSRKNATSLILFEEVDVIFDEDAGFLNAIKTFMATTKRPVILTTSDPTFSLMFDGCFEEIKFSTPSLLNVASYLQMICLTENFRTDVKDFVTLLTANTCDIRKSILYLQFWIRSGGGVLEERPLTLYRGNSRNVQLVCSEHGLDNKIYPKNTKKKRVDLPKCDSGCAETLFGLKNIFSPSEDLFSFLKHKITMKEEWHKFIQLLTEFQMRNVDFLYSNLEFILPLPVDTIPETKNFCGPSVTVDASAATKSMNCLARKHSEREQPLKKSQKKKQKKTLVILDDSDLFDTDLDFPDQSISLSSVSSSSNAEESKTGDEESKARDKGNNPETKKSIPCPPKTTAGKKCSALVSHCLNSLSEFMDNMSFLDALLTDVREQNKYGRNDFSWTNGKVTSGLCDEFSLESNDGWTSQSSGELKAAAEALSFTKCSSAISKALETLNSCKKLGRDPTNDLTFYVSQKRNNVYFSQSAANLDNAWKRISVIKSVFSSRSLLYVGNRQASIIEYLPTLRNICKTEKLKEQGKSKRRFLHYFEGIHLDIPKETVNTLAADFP
Sequence of D(1A) dopamine receptor (Homo sapiens) (P21728 whole entry, looked up): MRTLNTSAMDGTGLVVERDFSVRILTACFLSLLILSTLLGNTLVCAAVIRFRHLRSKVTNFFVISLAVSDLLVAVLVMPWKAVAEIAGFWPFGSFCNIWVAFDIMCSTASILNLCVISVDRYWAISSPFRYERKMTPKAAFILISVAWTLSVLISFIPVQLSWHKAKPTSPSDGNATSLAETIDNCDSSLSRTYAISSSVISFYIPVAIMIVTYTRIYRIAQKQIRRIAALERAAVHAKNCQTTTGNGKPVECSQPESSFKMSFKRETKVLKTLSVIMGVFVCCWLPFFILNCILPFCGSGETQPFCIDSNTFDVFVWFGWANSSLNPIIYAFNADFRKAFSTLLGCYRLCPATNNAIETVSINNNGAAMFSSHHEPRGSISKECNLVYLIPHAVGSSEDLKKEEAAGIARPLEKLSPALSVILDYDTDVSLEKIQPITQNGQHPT
Sequence of Ubiquitin carboxyl-terminal hydrolase 1 (Homo sapiens) (O94782 whole entry, looked up): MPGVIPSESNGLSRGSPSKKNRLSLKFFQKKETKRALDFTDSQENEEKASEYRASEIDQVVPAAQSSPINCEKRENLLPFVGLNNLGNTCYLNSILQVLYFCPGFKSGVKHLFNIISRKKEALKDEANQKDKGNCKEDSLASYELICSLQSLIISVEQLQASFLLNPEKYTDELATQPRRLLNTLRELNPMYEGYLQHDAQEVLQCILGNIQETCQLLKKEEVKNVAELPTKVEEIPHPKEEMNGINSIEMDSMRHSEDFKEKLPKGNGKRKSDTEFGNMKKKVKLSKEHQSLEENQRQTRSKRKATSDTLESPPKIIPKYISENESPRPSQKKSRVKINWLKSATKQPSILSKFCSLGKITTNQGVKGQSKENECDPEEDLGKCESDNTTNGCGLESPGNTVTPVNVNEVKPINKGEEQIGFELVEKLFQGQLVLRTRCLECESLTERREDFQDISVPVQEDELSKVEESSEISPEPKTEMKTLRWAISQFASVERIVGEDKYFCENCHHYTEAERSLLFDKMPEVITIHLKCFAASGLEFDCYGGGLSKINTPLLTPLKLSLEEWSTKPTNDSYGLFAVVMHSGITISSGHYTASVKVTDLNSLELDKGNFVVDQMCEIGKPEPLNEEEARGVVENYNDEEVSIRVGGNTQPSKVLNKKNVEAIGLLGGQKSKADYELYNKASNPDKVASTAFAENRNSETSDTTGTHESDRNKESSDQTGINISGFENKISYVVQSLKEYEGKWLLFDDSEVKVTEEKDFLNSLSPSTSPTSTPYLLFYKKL
Sequence of Thyrotropin-releasing hormone receptor (Homo sapiens) (P34981 whole entry, looked up): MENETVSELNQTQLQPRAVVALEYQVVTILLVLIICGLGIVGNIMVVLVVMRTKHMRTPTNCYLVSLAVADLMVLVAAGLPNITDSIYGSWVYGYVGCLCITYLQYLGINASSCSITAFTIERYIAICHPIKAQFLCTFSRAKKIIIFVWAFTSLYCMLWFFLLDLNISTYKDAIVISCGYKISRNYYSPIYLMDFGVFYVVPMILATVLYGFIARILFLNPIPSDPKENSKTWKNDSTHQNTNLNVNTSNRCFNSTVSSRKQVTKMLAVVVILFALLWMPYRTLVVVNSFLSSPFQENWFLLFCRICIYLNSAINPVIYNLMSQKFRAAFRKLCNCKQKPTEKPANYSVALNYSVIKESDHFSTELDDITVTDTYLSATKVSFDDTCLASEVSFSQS
Sequence of Peptidyl-prolyl cis-trans isomerase NIMA-interacting 1 (Homo sapiens) (Q13526 whole entry, looked up): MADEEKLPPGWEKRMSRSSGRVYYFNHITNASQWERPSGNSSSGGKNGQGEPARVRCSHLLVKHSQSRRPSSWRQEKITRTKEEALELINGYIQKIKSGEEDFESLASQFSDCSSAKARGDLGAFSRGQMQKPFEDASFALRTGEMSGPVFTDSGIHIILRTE
Sequence of Galactokinase (Homo sapiens) (P51570 whole entry, looked up): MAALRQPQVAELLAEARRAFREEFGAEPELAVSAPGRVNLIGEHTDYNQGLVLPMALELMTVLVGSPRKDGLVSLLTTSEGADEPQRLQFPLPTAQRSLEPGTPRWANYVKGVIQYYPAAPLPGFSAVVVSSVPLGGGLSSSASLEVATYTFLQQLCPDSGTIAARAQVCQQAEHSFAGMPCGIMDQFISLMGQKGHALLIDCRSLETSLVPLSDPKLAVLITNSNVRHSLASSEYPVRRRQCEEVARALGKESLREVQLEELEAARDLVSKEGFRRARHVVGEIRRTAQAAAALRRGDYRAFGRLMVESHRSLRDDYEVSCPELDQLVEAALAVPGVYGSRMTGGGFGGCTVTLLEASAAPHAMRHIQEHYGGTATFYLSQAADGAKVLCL
Sequence of phosphoglycerate mutase (Leishmania major) (Q4Q090 1-553): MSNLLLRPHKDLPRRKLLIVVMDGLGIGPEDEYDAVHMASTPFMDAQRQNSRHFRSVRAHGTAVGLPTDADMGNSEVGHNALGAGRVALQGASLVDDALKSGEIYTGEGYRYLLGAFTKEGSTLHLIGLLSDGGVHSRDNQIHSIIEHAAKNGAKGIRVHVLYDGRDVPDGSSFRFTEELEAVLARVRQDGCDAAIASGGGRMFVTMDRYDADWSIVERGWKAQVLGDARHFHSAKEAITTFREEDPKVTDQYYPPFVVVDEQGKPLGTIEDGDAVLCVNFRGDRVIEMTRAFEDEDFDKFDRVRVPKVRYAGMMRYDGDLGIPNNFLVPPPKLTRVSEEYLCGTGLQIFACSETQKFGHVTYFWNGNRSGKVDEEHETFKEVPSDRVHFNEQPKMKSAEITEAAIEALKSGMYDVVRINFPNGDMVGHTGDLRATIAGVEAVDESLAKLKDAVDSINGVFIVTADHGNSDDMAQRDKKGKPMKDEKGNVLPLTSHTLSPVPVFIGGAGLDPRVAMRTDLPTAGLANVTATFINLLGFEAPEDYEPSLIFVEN

Structure (SMILES)	outcome [1]	Potency [2]	outcome [3]	Potency [4]	activation [5]	outcome [6]	viability change [6] [%]	outcome [7]	outcome [8]	outcome [9]	outcome [10]	outcome [11]	outcome [12]	Potency [13]	outcome [14]	Potency [15]	outcome [16]	Potency [17]	Potency [18]
S=C(NC1CCCCC1)N1CCC(c2cnc[nH]2)CC1	inactive	inactive	inactive	inactive	0.5% (inactive)	inactive	-5.13	inactive	inactive	inactive	inactive	inactive	inactive	inactive	inactive	inactive	inactive		
CS(=N)(=O)CC[C@H](N)C(=O)O (stereo partly drawn)	inactive	inactive	inactive	inactive	0.312% (inactive)	inactive	3.11	inactive	inactive	inactive	inactive	inactive	inactive	inactive	inactive	inactive			
CC(=O)[C@H]1CCC2C3CC[C@H]4C[C@H](O)CC[C@]4(C)C3CC[C@@]21C (stereo partly drawn)	inactive	inactive	inactive	inactive	-6% (inactive)	inactive	-0.378	inactive	inactive	inactive		inactive	inactive	inactive	inactive	inactive		inactive	
C=CCN1CC[C@]23CCCCC2[C@H]1Cc1ccc(O)cc13 (stereo partly drawn)	inactive	inactive	inactive	inactive	2% (inactive)	inactive	-5	inactive	inactive	inactive	inactive	inactive	inactive	inactive		inactive		inactive	inactive
C#CCOC(=O)C1=CCCN(C)C1	inactive	inactive	inactive	inactive	3.19% (inactive)	inactive	-2.85	inactive	inactive	inactive	inactive	inactive	inactive	inactive	inactive	inactive	inactive	inactive	
CC1=NN=C(c2ccc(N)cc2)c2cc3c(cc2C1)OCO3	inactive	inactive	inactive	inactive	0.438% (inactive)	inactive	-4.5	inactive	inactive	inactive	inactive	inactive	inactive	inactive	inactive	inactive	inactive		
CNCCc1ccc(O)c(O)c1	inactive	0.251 µM (active)	inactive	inactive	-0.25% (inactive)	inactive	0.688	inactive	inactive		inactive			inactive				inactive	
